Bioassay records deposited in PubChem by Johns Hopkins Ion Channel Center.
KCNQ2 enhance: enhances the rat KCNQ2 potassium channel. O88943. CHO-K1 KCNQ2, FluxOR thallium flux fluorescence; stronger effect = higher value. B-score at 10 µM. 310,000 tested, 0.54% active. AID 2239;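 active means fluorescence ratio B-score at least 3 SD of library B-scores, with initial fluorescence B-score within 3 of them, cut at about 5.3 in these data; same plate scores as AID 2156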;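 further: B-score of peak minus minimum over baseline fluorescence ratio after K+ and Tl+ stimulus; positive B-score means potentiation of KCNQ2 with more thallium influx and brighter signal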
Target sequence (O88943 whole entry, looked up): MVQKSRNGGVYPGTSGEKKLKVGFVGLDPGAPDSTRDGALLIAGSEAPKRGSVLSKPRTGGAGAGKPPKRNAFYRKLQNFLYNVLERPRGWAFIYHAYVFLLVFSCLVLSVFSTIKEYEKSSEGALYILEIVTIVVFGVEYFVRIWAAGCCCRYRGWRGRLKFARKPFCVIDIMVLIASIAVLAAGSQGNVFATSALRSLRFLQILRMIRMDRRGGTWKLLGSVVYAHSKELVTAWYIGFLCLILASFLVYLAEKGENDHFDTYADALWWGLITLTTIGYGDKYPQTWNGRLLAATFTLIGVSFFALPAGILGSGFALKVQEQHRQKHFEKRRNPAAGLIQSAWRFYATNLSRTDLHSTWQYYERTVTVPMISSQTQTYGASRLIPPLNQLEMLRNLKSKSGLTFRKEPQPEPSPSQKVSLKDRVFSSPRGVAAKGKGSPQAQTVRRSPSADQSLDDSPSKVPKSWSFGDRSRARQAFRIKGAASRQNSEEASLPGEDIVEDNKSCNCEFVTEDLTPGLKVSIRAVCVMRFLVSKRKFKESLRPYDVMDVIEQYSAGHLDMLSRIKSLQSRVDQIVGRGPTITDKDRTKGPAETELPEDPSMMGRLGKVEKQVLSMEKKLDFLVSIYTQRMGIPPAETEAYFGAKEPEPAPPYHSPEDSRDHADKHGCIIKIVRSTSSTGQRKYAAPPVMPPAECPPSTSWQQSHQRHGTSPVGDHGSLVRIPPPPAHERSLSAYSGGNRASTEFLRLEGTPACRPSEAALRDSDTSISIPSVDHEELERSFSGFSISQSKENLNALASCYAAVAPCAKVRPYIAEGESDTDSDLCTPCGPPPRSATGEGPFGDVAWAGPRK
KCNQ2 block: KCNQ2 (rat) channel inhibition; CHO-K1 KCNQ2, FluxOR thallium flux, 20 min; stronger effect = lower value; B-score at 10 µM; 310,000 tested, 1.1% active; O88943;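 active means fluorescence ratio B-score at most minus 3 library SDs, with starting brightness B-score within 2 library SDs, cut at about -5.5 in these data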
KCNQ2 inh conf: confirmation of rat KCNQ2 potassium channel inhibitors; activity change, negative = inhibition, % at 10 µM; 1,000 tested, 57% active; shares compounds with KCNQ2 block; AID 493025; KCNQ2-expressing cells, thallium flux, inhibition; stronger effect = lower value;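 further: 0% = vehicle wells and values are ratio percent relative to vehicle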
KCNQ1 spec: human KCNQ1 activity in KCNQ2 inhibitor specificity screen | AID 493026 | 1,000 tested, 15% active | KCNQ1-expressing cells, FluxOR thallium flux fluorescence; stronger effect = lower value | shares compounds with KCNQ2 block | activity change, negative = inhibition, % at 10 µM;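 active means activity change at least 3 SD of negative controls below their mean in both duplicate wells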;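 further: CHO cells stably transfected with KCNQ1 and depolarized by potassium stimulus; peak minus minimum fluorescence over baseline after thallium addition; 0% = vehicle negative control and -100% = blank without thallium stimulus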
CHO Tl ctr: activity in parental CHO cells lacking KCNQ2 | shares compounds with KCNQ2 block | thallium flux counter-screen; stronger effect = lower value | activity change, % at 10 µM | 1,000 tested, 14% active | AID 493029;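 further: 0% = vehicle negative controls with stimulus buffer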
KCNQ2 patch conf: confirmation of rat KCNQ2 potassium channel inhibitors; AID 588531; calls only at 10 µM; KCNQ2-expressing cells, automated patch clamp current; shares compounds with KCNQ2 block; 550 tested, 49% active
The depositor's hits bear a star; i = inactive; · = not tested or not shown; + = active, no number. The list is not random: actives were taken first. Their share in the collection is about 1.6%. Unless noted, how the calls were made is not given here.

SMILES	KCNQ2 enhance	KCNQ2 block	KCNQ2 inh conf	KCNQ1 spec	CHO Tl ctr	others
CN(C)c1ccc(/C=C2\SC(N3CCCCC3)=NC2=O)cc1	·	i	·	·	·
COc1ccccc1N1CCN(C(=O)C(Cc2ccccc2)NC(=O)C2CCCCC2)CC1 (stereo not given)	-7.4	-7.4*	-33%*	i	i	KCNQ2 patch conf=+
O=C(CSc1ccccc1)NCc1ccccc1	·	i	·	·	·
CCn1c(C(=O)N2CCC(Cc3ccccc3)CC2)cc2sccc21	-7.2	-7.2*	i	i	i
O=C(Nc1ccccc1)C1Cc2ccccc2CN1C(=O)c1ccco1 (stereo not given)	·	i	·	·	·
CC1(C)CC(n2c(NCCO)nc3c(c2=O)C2(CCCC2)Cc2ccccc2-3)CCO1 (stereo not given)	·	i	·	·	·
CC(Sc1nncs1)C(=O)Nc1ccc(Cl)cn1 (stereo not given)	·	i	·	·	·
CCCCn1c(NCc2ccc3c(c2)OCO3)nc2ccccc21	-8.5	-8.5*	-33%*	i	i	KCNQ2 patch conf=+
Cc1cc(C)c(NC(=O)CC(=O)c2ccccc2)c(Cl)c1	1.9	i	·	·	·
O=C(COC(=O)c1cc([N+](=O)[O-])ccc1N1CCOCC1)Nc1ccc(Cl)cn1	0.01	i	·	·	·
O=C(Nc1nc2c(ccc3ccccc32)s1)c1cc([N+](=O)[O-])ccc1N1CCOCC1	-9.6	-9.6*	-25%*	i	i	KCNQ2 patch conf=i
CCn1c(=O)c(C(=O)NCc2ccc(F)cc2)c(O)c2ccccc21	-6.7	-6.7*	i	i	i
CC(C)(C)OC(=O)N1CCC[C@H]1c1nnc(SC/C=C/c2ccccc2)o1	·	i	·	·	·
O=C(NC(=S)Nc1ccccc1N1CCOCC1)c1sc2ccccc2c1Cl	0.64	i	·	·	·
O=C(COc1ccc([N+](=O)[O-])cc1Cl)NCC1CCCO1 (stereo not given)	0.64	i	·	·	·
COc1ccc(CN2CCNC(=O)C2CC(=O)NCc2cnn(C)c2)cc1OC (stereo not given)	0.02	i	·	·	·
Cc1cc(C(=O)Nc2ccccc2C(=O)O)ccc1NC(=O)COc1cccc(C)c1C	0.88	i	·	·	·
CCC(=O)Nc1ccc(C(=O)NCc2ccccn2)cc1	1.8	i	·	·	·
COc1ccccc1/C=C(/CC(=O)NCc1ccccc1)c1nc2ccccc2s1	·	i	·	·	·
COc1ccc(-c2csc(NC(=O)C3CC(=O)N(Cc4ccccc4)C3)n2)cc1OC (stereo not given)	0.59	i	·	·	·
COc1ccc(CC2SC(N)=NC2=O)cc1 (stereo not given)	1.9	i	·	·	·
CCOC(=O)C1(P(=O)(c2ccc(Cl)cc2)c2ccc(Cl)cc2)CCC1	-7.2	-7.2*	-29%*	i	i	KCNQ2 patch conf=+
CCCCN1C(=O)C(=O)N(CC(=O)Nc2cc(S(=O)(=O)N(C)C)ccc2C)C1=O	0.91	i	·	·	·
Cc1cccc(-n2nnnc2SCc2csc(-c3ccccc3)n2)c1	-7.2	-7.2*	-32%*	i	i	KCNQ2 patch conf=+
COC(=O)C(NC(C)=O)(Nc1nc(C)cs1)C(F)(F)F (stereo not given)	·	i	·	·	·
SMILES	KCNQ2 enhance	KCNQ2 block	KCNQ2 inh conf	KCNQ1 spec	CHO Tl ctr	others
CC(C)n1c(=S)[nH]c2ccccc2c1=O	0.52	i	·	·	·
COc1cccc2[nH]c3c(N4CCN(Cc5ccc6c(c5)OCO6)CC4)ncnc3c12	1.1	i	·	·	·
CC(C)Oc1cccc(C2NC(=O)c3ccccc3O2)c1 (stereo not given)	·	i	·	·	·
CCC(CC)C(=O)N(CCc1ccc(OC)cc1)Cc1nc2ccccc2c(=O)[nH]1	-9.5	-9.5*	-30%*	i	i	KCNQ2 patch conf=+
COc1ccc(C(=O)NCC(=O)OCc2ccccc2F)cc1	·	i	·	·	·
CCC(C)[C@H](NC(=O)c1cc2cc(Cl)ccc2n1C)C(=O)N1CCC[C@H]1C(=O)O (stereo not given in full)	·	i	·	·	·
COc1ccc(C(=O)NCCCNC(=O)c2cnccn2)cc1	·	i	·	·	·
Cc1cc(C)n(-c2nc3ccccc3c(=O)n2OCc2ccc(F)cc2)n1	·	i	·	·	·
O=C(NCc1ccc2c(c1)OCO2)c1ccc(N2CCCCCC2)c([N+](=O)[O-])c1	2.5	i	·	·	·
Cc1cc(C)c(N=C2CCCN2Cc2ccccc2)c(C#N)c1	-8.8	-8.8*	-32%*	i	i	KCNQ2 patch conf=+
O=C(Cc1sc(Nc2ccccc2)nc1-c1ccccc1)NCc1ccccc1	-7.1	-7.1*	i	i	i
CC(=O)N1c2ccc(S(=O)(=O)N(C)C3CCCCC3)cc2CC1C (stereo not given)	0.54	i	·	·	·
CN(CCOc1ccccc1)CC(=O)Nc1ccc([N+](=O)[O-])cc1Cl	·	i	·	·	·
